An excerpt weighted towards active compounds, which were near 12% of everything screened.
Pf growth 48h: P. falciparum growth inhibition at 48 hours (one generation); P. falciparum luciferase growth in erythrocytes, 48 h; Potency, µM (highest dose often 28.7 µM), for the others: at the top dose activity change, negative = inhibition, most hits filed as inhibitors; 310,000 compounds, 5.9% hits; note: % is set by controls: 0 for no effect and ±100 for the full control effect
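Compounds are pin-transferred into medium, infected erythrocytes (2% hematocrit, 0.1% parasitemia final) are added, and plates sit one parasite generation at 37 C in 5% CO2. Detection reagent is then added and luminescence measured.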
HCV inh: inhibitors of hepatitis C virus infection; AID 651820; 340,000 compounds, 3.4% hits; Potency, µM (series often up to 41.8 µM), without a hit: top-dose activity change, negative = inhibition, usual class: inhibitors; Huh7.5.1 HCVcc-Cre infection, luciferase reporter, 44 h; note: % is set by controls: 0 for no effect and ±100 for the full control effect
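1,000 cells/well; 4 h culture; + compound; + HCVcc-Cre (~0.5 moi); 44 h; luciferase substrate, RT 15 min; read 15 sec.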
NS1 inh: influenza NS1 inhibition; AID 2326; 270,000 compounds, 0.4% hits; Potency, µM (top dose mostly 46.1 µM), inactives show at the highest dose activity, positive = more growth; calls by dose curve; note: actives are rising curves; nearly all actives have a fitted effect of over 50% in size
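Growth recovery, yeast-based: influenza A NS1 expressed in S. cerevisiae causes slow growth, and suppressors are detected by OD600. The parent strain without NS1 is used as positive control.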
SARS PLP yeast: inhibitors of SARS-CoV papain-like protease in yeast; S. cerevisiae expressing SARS-CoV PLpro, growth rescue; Potency, µM (titrated, usually from 32.9 µM), for inactives: top-dose activity, positive = growth rescue, most hits filed as activators; 330,000 compounds, 0.19% hits; AID 485353; calls by dose curve; note: 0% is about no effect; nearly all actives have a fitted effect of over 55% in size
AMA1-RON2 inh: inhibitors of Plasmodium falciparum AMA1-RON2 interaction | AlphaScreen AMA1-biotinylated RON2 peptide binding | Potency, µM (series often up to 58.2 µM), for the others: top-dose activity change, negative = inhibition, usual class: inhibitors | 360,000 compounds, 0.2% hits | AID 720542;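 note: 0% = vehicle wells and -100% = peptide control; nearly all actives have a fitted effect of over 45% in size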
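AMA1 (3D7) with his tag at 25 nM final met compounds first, then biotinylated RON2 peptide at 25 nM; detection used donor plus acceptor beads, 10 µg/mL apiece, read by AlphaScreen after 30 min at room temperature.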
Pf growth 96h: inhibits malaria parasite growth, 96 h; Potency, µM (doses to about 28.7 µM), for inactives: top-dose activity change, negative = inhibition, usual class: inhibitors; AID 504834; 320,000 compounds, 6.9% hits; P. falciparum luciferase reporter growth, 96 h; note: % is set by controls: 0 for no effect and ±100 for the full control effect
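Plates of compound plus infected erythrocytes (2% hematocrit, 0.05% parasitemia final) incubate 96 hours, 37 C, 5% CO2. Detection reagent added; reduced luminescence from the parasites' luciferase reporter flags inhibition.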
Starred values were filed as active, the others as inactive; ? = inconclusive; · = no result given; [ ] = dose if it differs, or a comment. Unless noted, calls come from the whole dose curve; as a rule, active = well fitted curve in the direction sought with a large enough effect; inconclusive = small, poorly fitted or top-dose-only effect, or another doubt; inactive = no such curve, though single readings can be large; an effect the other way counts as inactive or inconclusive. Potency is the fitted concentration of half-maximal effect.

SMILES	Pf growth 48h	HCV inh	NS1 inh	SARS PLP yeast	AMA1-RON2 inh	Pf growth 96h
COc1ccc(OC)c(S(=O)(=O)N2CCC(C(=O)NCCC3=CCCCC3)CC2)c1	13.1µM*	-12.7%	-2.2%	-26.5%	37.7%	-19.3%
CCOc1ccc(CCNC(=O)C2CCN(S(=O)(=O)c3ccc(C)cc3)CC2)cc1OCC	-4.6%	·	-4.4%	-4.1%	11.8%	?
O=C(NC1CCN(Cc2ccccc2)CC1)c1cccc(S(=O)(=O)Nc2ccc(SC(F)F)cc2)c1	·	2.82µM*	·	2.8%	-6.2%	·
COc1ccc2nc(NC(=O)CSc3n[nH]c(N)n3)sc2c1	58.8%	?	·	-3.3%	55.6%	68.0%
Cc1ccn2c(=O)nc(SCC(=O)NCCc3ccccc3)nc2c1	12.5%	-5.5%[8.37 µM]	·	1.9%	-0.4%	7.2%
CC(Sc1nnnn1C)C(=O)Nc1cc(S(=O)(=O)N2CCCCC2)ccc1Cl (configuration not stated)	?	0.8%	·	-0.8%	-3.4%	?
COc1ccc(CN(C)Cc2cc(=O)n3ccsc3n2)c(OC)c1OC	173.7%	2.6%	·	1.3%	48.9%	?
Brc1ccc(Cn2c(-c3cncs3)nc3ccccc32)cc1	?	?	-4.6%	5.6%	0.9%	-95.3%
Cc1ccc(-c2nc3[nH]c(=O)cc(NC(=O)c4cccs4)n3n2)cc1	?	12.4%	-0.1%	1.3%	0.0%	?
CN(C)CCCNS(=O)(=O)c1ccc(-n2nnc3ccccc32)c([N+](=O)[O-])c1	0.0%	17.8µM*	-11.8%	0.6%	-2.8%	?
COc1cccc(-c2sc3ccc(OC)cc3c2C#CC2(O)CCCCC2)c1	?	?	·	2.0%	18.5%	?
CC1CCCCN1S(=O)(=O)c1ccc(C(=O)Nc2nnc(C3CC3)o2)cc1 (configuration not stated)	?	?	-20.8%	-1.9%	29.0%	11.7µM*
COc1cccc(C2=CC(=O)C[C@H](c3ccc(Cl)cc3)C2)c1	2.94µM*	-4.4%	·	-13.7%	1.2%	?
N#Cc1ncc(Cl)c2ccccc12	?	12.3%	10.2%	-0.1%	7.3%	-11.4%
Nc1c(C(=O)O)sc2nc(-c3ccccc3)c3c(c12)CCCC3	3.1%	4.6%	22.7%	2.2%	77.8%	?
CCCNC(=O)c1cc(S(=O)(=O)N2CCCCC2)ccc1N1CCOCC1	?	32.4%	·	2.4%	-2.7%	-8.3%
COc1cccc2c1[C@@H]1CN(CCCCn3c(=O)[nH]c4c(sc5ncc(-c6ccccc6)nc54)c3=O)C[C@@H]1CO2	?	3.55µM*	-32.1%	·	-15.7%	?
CC[C@]12c3[nH]c4ccccc4c3CCN1C(=O)C(CC(=O)NCC13CC4CC(CC(C4)C1)C3)C[C@@H]2C(=O)N1CCN(C(=O)c2ccco2)CC1 (some centres not stated)	·	11.2µM*	·	-3.3%	-18.6%	·
COc1ccc(OC)c(C2(O)CSC(=Nc3cccnc3)N2Cc2ccco2)c1 (configuration not stated)	11.7µM*	?	-12.0%	-4.3%	-22.8%	4.65µM*
COCCCN1Cc2cccc(C(=O)O)c2C1=O	·	6.0%	-4.5%	6.0%	-0.1%	8.28µM*
CSCC[C@H](NC(=O)OC(C)(C)C)C(=O)N1CCC(C(=O)N[C@@H](C)C(=O)NCc2ccc(F)cc2)CC1	?	-14.5%	-7.4%	4.7%	-1.5%	?
COc1ccc(CN=CC2=C(O)CNC2=O)cc1	0.0%	3.6%	3.5%	?	0.3%	35.6%
CCC(=O)Nc1c(-c2ccc(C)cc2)nc2ccc(C)cn12	?	4.7%	4.4%	-4.2%	-19.7%	11.7µM*
CCOc1ccc(N(CC(=O)NC(C)(C)C)C(=O)CCC(=O)Nc2nccs2)cc1	-22.0%	10.0%	6.6%	4.5%	5.8%	17.8%
CC(C)(C)OC(=O)NC(CCNC=C1C(=O)OC(C)(C)OC1=O)C(=O)O (configuration not stated)	23.3%	-21.7%	-8.6%	5.6%	2.6%	8.28µM*
SMILES	Pf growth 48h	HCV inh	NS1 inh	SARS PLP yeast	AMA1-RON2 inh	Pf growth 96h
CCCn1c(=N)n(CC(=O)C(C)(C)C)c2ccccc21	?	?	-15.7%	1.3%	-14.7%	?
CCc1nnc(SCc2ccc([N+](=O)[O-])cc2)nc1CC	·	-9.9%	·	·	12.3%	·
COCC(=O)NCc1ccc2c(c1)cc(C)n2C	-5.2%	-5.0%	6.9%	-5.6%	-19.8%	4.65µM*
CCN(CC)CCCNC(=O)C1c2ccccc2C(=O)N(CCOC)C1c1ccc(F)cc1 (configuration not stated)	0.9%	-2.8%	·	0.0%	-4.5%	13.1µM*
COc1ccccc1Nc1nc(N)nc(CN2CCC(C)CC2)n1	-24.6%	1.7%	·	0.7%	-6.6%	31.5%
COc1ccc(CC(=O)Nc2ccc(F)c(F)c2F)cc1S(=O)(=O)N1CCOCC1	11.7µM*	-0.8%	·	0.1%	-4.8%	?
CCC(C)Sc1ccc(-c2nc3ccc(C)cn3c2NC2CCCCC2)cc1 (configuration not stated)	11.7µM*	-16.0%	·	3.2%	-7.9%	?
COC(=O)[C@]1(C)N[C@H](CN(C)S(=O)(=O)c2ccccc2)[C@@H]2C(=O)N(Cc3ccccc3)C(=O)[C@@H]21	·	?	·	0.2%	12.6%	·
CCCCNC(=O)Cn1c(=O)n(C)c2ccccc21	17.2%	16.8%	-8.0%	19.4%	-6.5%	7.38µM*
COc1ccccc1NC(=O)C(C)Sc1nnnn1C (configuration not stated)	15.2%	11.4%	5.3%	3.1%	32.8%	11.7µM*
O=C(c1cc(-c2ccco2)nc2ccccc12)N1CCN(c2ccc(F)cc2)CC1	?	?	-50.5%	-38.8%	?	13.1µM*
CCOc1ccc(OCCNC(=O)C(NC(=O)c2c(F)cccc2F)C(C)C)cc1 (configuration not stated)	?	?	·	-3.0%	7.0%	-18.5%
CC(=O)N1c2ccc(S(=O)(=O)N3CCC(C(=O)N4CCN(c5ccc(Cl)cc5)CC4)CC3)cc2CC1C (configuration not stated)	?	10µM*	18.6%	-7.9%	-12.8%	?
Oc1ccccc1N1CCN(c2nc(-c3cccs3)nc3ccccc23)CC1	?	11.2µM*	5.8%	-3.3%	-6.1%	?
CCCOc1ccc(N2C(=O)CC(SCC(N)C(=O)OCC)C2=O)cc1 (configuration not stated)	?	5.5%	-7.5%	-23.1%	-2.9%	?
